Assay outcomes (PubChem BioAssay)
Most compounds without a hit are left out; they make up all but 2.4% or so of the library.
MBD2 DNA inh – blocks human MBD2 binding to methylated DNA; TR-FRET, MBD2 binding to methylated oligonucleotide; inhibition, % at 4.4 µM; hit rate 0.31% among 370,000; in the data active means inhibition above about 13%
PLC-gamma1 inh – blocks human PLC-gamma1 enzyme activity; hit rate 0.84% among 370,000; purified PLC-gamma1, fluorogenic substrate, fluorescence; AID 720700; inhibition, % at 12.2 µM; P19174
LEDGF integ inh – blocks HIV-1 LEDGF/p75-dependent DNA integration; TR-FRET IN-LEDGF/p75 DNA integration, Eu/Cy5; inhibition, % at 3.7 µM; hit rate 0.64% among 370,000; AID 743269;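 active means inhibition above the screen-wide mean plus 3 SD, cut at about 13% in these data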;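 further: signal is the Cy5 over europium emission ratio at 671 and 618 nm; 0% = plate median of compound wells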
PLCb3 inh – inhibitors of human phospholipase C beta3; Q01970; Purified PLC-beta3, fluorogenic substrate, fluorescence; inhibition, % at 12.2 µM; hit rate 0.18% among 370,000; in the data active means inhibition above about 11%;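 further: 0% = median of compound wells on plate and 100% = full blocker control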
UHRF1 binding – UHRF1 methyl-DNA binding inhibition. inhibition, % at 4.4 µM. hit rate 0.75% among 370,000. UHRF1 binding to methylated oligo, TR-FRET; in the data active means inhibition above about 21%;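 further: UHRF1 SRA domain binding a hemimethylated CpG hairpin DNA probe; 0% = median of test compound wells and 100% = reference inhibitor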
PLCgamma1 ctr – counter-screen for PLC-beta3 inhibitors: inhibitors of human PLC-gamma1 | purified PLC-gamma1, fluorogenic substrate, fluorescence | hit rate 3.1% among 3,300 | shares compounds with PLC-gamma1 inh | AID 743258 | inhibition, % at 12.3 µM
PLCb3 confirm – confirmation of human PLC-beta3 inhibitors; AID 743261; purified PLC-beta3, fluorogenic substrate fluorescence; hit rate 1% among 3,300; shares compounds with PLC-gamma1 inh; inhibition, % at 12.3 µM; in the data active means inhibition above about 11%
* marks the source's active call; other numbers are inactive results; . = not tested or not shown. Unless noted, no stated cut-off is given here; in the data, active means inhibition above about 9.5%; inactive means the rest.

SMILES | MBD2 DNA inh | PLC-gamma1 inh | LEDGF integ inh | PLCb3 inh | UHRF1 binding | PLCgamma1 ctr | PLCb3 confirm
O=S(=O)(NC1CCCCC1N1CCOCC1)c1ccc(Cl)cc1 (stereo not drawn) | 8.2 | 11.7* | -1.1 | -2.8 | 3.6 | -1.0 | 0.6
CCOC(=O)N1CCN(CCC(=O)Nc2ccc(C)cc2)CC1 | 1.5 | 10.9* | 1.5 | 1.4 | 2.6 | -0.1 | -1.6
CN(CCc1ccccn1)C(=O)Cn1nc(-c2ccccc2)ccc1=O | 2.6 | -1.6 | -4.7 | -2.0 | 1.3 | . | .
O=C(CN1C(=O)NC(c2ccccc2)(c2ccccc2)C1=O)N1CCCCC1 | 2.4 | -1.4 | -0.1 | -0.2 | -2.4 | . | .
C=CCSc1nc2c(c(C3CC=CCC3)c1C#N)CCC2 (stereo not drawn) | 2.2 | -0.2 | 1.8 | 1.7 | -0.8 | . | .
CCOC(=O)CC[C@H]1CC[C@]2(CCCN(C(=O)C3CCCC3)C2)O1 | 2.0 | -0.4 | -5.4 | -3.7 | 2.8 | . | .
COc1ccc(NC(=O)CCN2CCCCCC2)cc1 | 2.8 | 10.5* | 0.6 | -1.2 | -1.4 | -3.2 | -2.7
COC(=O)[C@]12C[C@H](CC(=O)NCCC(C)C)C(=O)N(Cc3ccc(Cl)cc3Cl)C1=C[C@H](C1CCCC1)O[C@@H]2C | -10.7 | 10.6* | 4.9 | 0.8 | -0.1 | 3.0 | 2.5
Cc1ccsc1/C=C1\SC(N)=NC1=O | -14.6 | 10.1* | 6.6 | 9.2 | -13.0 | -3.4 | -1.6
C#CCCN([C@H](C(=O)OC)C(C)C)S(=O)(=O)c1ccccc1Br | 2.7 | -1.0 | -1.5 | -0.6 | -1.9 | . | .
O=S1(=O)c2ccc(Br)cc2OC[C@H](Cc2ccccc2)N1Cc1cn(Cc2ccc(Cl)cc2)nn1 | 2.1 | 2.8 | 0.1 | 4.5 | -1.8 | . | .
c1ccc(CC2CCN(C(c3cccs3)c3nnnn3C3CCCC3)CC2)cc1 (stereo not drawn) | 4.3 | -4.1 | -0.5 | 0.1 | 2.7 | . | .
CN(CCCOC(=O)c1cc2ccccc2o1)C1CN(Cc2cn(Cc3ccccc3C(F)(F)F)nn2)S(=O)(=O)C1 (stereo not drawn) | 2.4 | -0.3 | 0.8 | -4.5 | 9.2 | . | .
CCNCc1ccccc1OCc1ccccc1 | 1.2 | 2.5 | 0.4 | 3.9 | 1.0 | . | .
O=C(Nc1ccc2c(c1)OCO2)c1cnn2c1NC(c1ccco1)CC2C(F)(F)F (stereo not drawn) | -1.9 | 10.1* | -0.3 | 3.8 | 3.8 | -4.2 | 0.5
COc1ccc(Cn2cc(CN3[C@@H](CC(C)C)COc4cccc(F)c4S3(=O)=O)nn2)cc1 | 4.2 | -1.6 | -2.7 | -0.7 | -1.7 | . | .
COc1ccc([C@H]2OC(=O)C[C@H]2C(=O)N2CCN(c3ccccc3Cl)CC2)cc1OC | -4.1 | -3.1 | -0.1 | 5.0 | -3.2 | . | .
O=C(NCc1ccccc1)c1n[nH]nc1-c1ccccc1O | 6.2 | 16.6* | -1.1 | -7.3 | 2.3 | 15.8* | -6.5
CCn1nc(C)c(/C=N/NC(=S)Nc2ccc(Cl)cc2Cl)c1C | 2.6 | 4.3 | 4.9 | 11.5* | -0.7 | -2.2 | -2.5
Cc1csc(NC(=O)CSc2nc3[nH]c(=O)cc(O)c3s2)n1 | -6.5 | -42.8 | 3.1 | -56.1 | -0.8 | . | .
Cn1c(=NC(=O)C2CC2)sc2cccc(F)c21 | -3.4 | 11.1* | 8.9 | 0.3 | -0.8 | -5.6 | -5.1
CN(C)CCCNc1nc(N)c([N+](=O)[O-])c(NCc2ccccc2)n1 | 1.3 | 9.7* | -1.8 | -0.8 | 1.3 | -1.4 | 1.1
CCOCCn1c(C(C)O)nc2ccccc21 (stereo not drawn) | 7.2 | 10.4* | 3.6 | 4.1 | 7.2 | -6.2 | -0.1
COc1cccc(CNS(=O)(=O)c2ccc(-n3cnnn3)c(C)c2)c1 | 2.5 | 4.3 | 0.0 | -4.2 | 3.7 | . | .
CC(c1c[nH]c2ccccc12)c1cn(C)c2ccccc12 (stereo not drawn) | -6.0 | -7.5 | 1.8 | -11.3 | -1.4 | . | .
O=c1[nH]c2cc([N+](=O)[O-])c(NCCO)c([N+](=O)[O-])c2[nH]1 | -23.3 | 1.3 | -3.8 | 0.8 | -31.0 | . | .
